This is a sample that favours compounds with a hit; in the whole collection about 6.8% have one here.
Spn PMK inh – S. pneumoniae PMK inhibition. purified PMK, PK/LDH-coupled NADH absorbance 340 nm. inhibition, % at 10 µM. 65,000 tested, 0.49% active. AID 539;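 active = top-ranked compounds by inhibition in the single 10 µM screen, taking a fixed number of the strongest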
Autofluor 339 – intrinsic fluorescence of library compounds, ex339/em460 – biochemical, MLSMR library, data from DPM-DC assay, artefact control, profiling panel | compound autofluorescence, ex339/em460 nm, NADH buffer; active compounds read high; 1 = no-compound wells, NADH background | fluorescence fold increase at 10 µM | 65,000 tested, 5.5% active;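 active = at 10 µM, mean starting fluorescence two-fold or more over control wells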;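 note: signal is the first read of a kinetic run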
MK inhibit – inhibitors of Streptococcus pneumoniae mevalonate kinase. AID 555. 65,000 tested, 0.48% active. inhibition, % at 10 µM. purified MK, PK/LDH-coupled NADH absorbance 340 nm;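 active = ranked among the strongest by inhibition in the single 10 µM screen, a fixed top-ranked set picked for dose follow-up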
A340 absorber – compound absorbs light at 340 nm | fold change at 10 µM | 65,000 tested, under 10 active | compound absorbance at 340 nm, fold over control | AID 708;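 active = at 10 µM dose, initial 340 nm absorbance at least 2 fold that of control wells; inactive = change under 2 fold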;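 note: initial absorbance extrapolated from kinetic A340 decline of NADH oxidation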
Spn DPM-DC inh – blocks S. pneumoniae diphosphomevalonate decarboxylase. purified DPM-DC, PK/LDH coupled NADH fluorescence. calls only at 10 µM. 65,000 tested, 0.49% active;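 active = the 320 compounds with the highest percent inhibition in the single-dose primary screen, excluding strongly autofluorescent ones, cut at about 32% in these data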;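 note: kinetic rate of NADH fluorescence loss reporting ADP formed by the decarboxylase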
NADH coupling – inhibitors of enzymes used to reach an NAD/NADH endpoint. 65,000 tested, 0.02% active. IC50, µM (titrated, usually from 10 µM). coupled PK/LDH NADH assays, four targets;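 active = single-dose screening hits from any of four coupled enzyme assays that gave an IC50 when retested across doses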;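 note: the DPM-DC format reads NADH fluorescence rather than 340 nm absorbance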
Numbers stand for hits; - = inactive; . = not tested or not shown; + = active, no number.

SMILES	Spn PMK inh	Autofluor 339	MK inhibit	A340 absorber	Spn DPM-DC inh	NADH coupling
CCOC(=O)c1c(NC(=O)c2ccco2)sc2c1CCCCC2	-	2.13	-	-	.	-
O=C(Nc1ccc(Cl)cc1C(=O)Nc1ccc(Br)cn1)c1ccco1	-	2.3	-	-	-	-
CCCCNC(=O)CC(=O)Nc1ccccc1C(=O)O	-	-	-	-	-	-
O=C1Nc2ccc(S(=O)(=O)NCc3ccco3)c3cccc1c23	-	2.2	-	-	.	-
COc1ccc(S(=O)(=O)N2CCSC2c2ccc(N)cc2)cc1 (stereo not drawn)	-	-	-	-	-	-
CC(C)OC(=O)CCc1nc2ccccc2[nH]c1=O	-	2	-	-	-	-
Brc1ccc2ncnc(Nc3ccc(N4CCOCC4)cc3)c2c1	-	-	-	-	-	-
O=C1Nc2ccc(S(=O)(=O)NCCC3=CCCCC3)c3cccc1c23	-	3.6	-	-	.	-
Cc1ccc(-c2nnn(CC(=O)N(Cc3ccccc3)C(C(=O)NC3CCCC3)c3ccncc3)n2)o1 (stereo not drawn)	-	-	-	-	-	-
CC(CC1C(C#N)=C(N)SC(N)=C1C#N)c1ccccc1 (stereo not drawn)	-	-	-	-	-	-
O=C(COC(=O)c1ccccc1NC(=O)c1ccco1)NCCC1=CCCCC1	-	2	-	-	.	-
CCn1c(CSc2nc3ccccc3s2)nc2ccccc21	-	-	-	-	-	-
CN1CCc2c(sc3c2C(=O)NC(c2ccccn2)N3)C1 (stereo not drawn)	-	2.4	-	-	-	-
CC(C)=CC1C(C(=O)Nc2ccc(Br)cn2)C1(C)C (stereo not drawn)	-	-	-	-	-	-
c1ccc(CSc2nnc3c(n2)OC(c2ccco2)Nc2ccccc2-3)cc1 (stereo not drawn)	-	-	-	-	-	-
O=C1NC(c2ccc3c(c2)OCO3)Oc2ccccc21 (stereo not drawn)	-	-	-	-	-	-
CC(C)CCn1cnc2c(c1=O)c1nc3ccccc3nc1n2Cc1ccc2c(c1)OCO2	-	3.59	-	-	.	-
CCCCn1c(=NC(=O)c2ccco2)c(C(=O)OCC)cc2c(=O)n3ccccc3nc21	-	2.2	-	-	.	-
COc1ccc2c(c1)OCC1=C2CCC2(C)C(=O)CC=C12 (stereo not drawn)	-	3.6	-	-	.	-
COC(=O)c1[nH]c2cccc(Cl)c2c1NC(=O)CN(C)C1CCCCC1	-	-	-	-	-	-
CC(C)c1ccc(-c2nc3c([nH]2)c(=O)n(C)c(=O)n3C)cc1	-	2.5	-	-	+	-
Cc1cccc(Nc2ccccc2C(=O)O)c1C	-	-	-	-	-	-
O=C(CCCn1c(=O)c2sccc2n(Cc2cc(=O)n3ccccc3n2)c1=O)NCc1ccco1	-	-	-	-	-	-
Cc1cc2c(c(N)n1)c(=O)oc1ccccc12	-	3.7	-	-	.	-
Cn1c(=O)c2c3c(sc2n2c(SCC(=O)c4ccc(Cl)cc4)nnc12)COC(C)(C)C3	-	-	-	-	-	-
SMILES	Spn PMK inh	Autofluor 339	MK inhibit	A340 absorber	Spn DPM-DC inh	NADH coupling
CCCc1[nH]nc2c1C1(CCOC1C)C(C#N)=C(N)O2 (stereo not drawn)	-	-	-	-	-	-
CCSCc1nnc(SCC(=O)Nc2cccc(SC)c2)n1C	-	-	-	-	-	-
CC1CCc2nc(N)c(C#N)c(-c3ccncc3)c2C1 (stereo not drawn)	-	3.8	-	-	.	-
COC(=O)NCCOC(=O)N(O)c1ccc(Br)cc1	-	-	-	-	-	-
COc1ccc(N(C(=O)c2ccco2)S(=O)(=O)c2cc(OC)ccc2OC)cc1	-	-	-	-	-	-
Cc1ccc2cc(C#N)c(SCC(=O)NCc3ccco3)nc2c1	-	-	-	-	-	-
C=CCN=C(NC#N)SCc1ccccc1Cl	-	-	-	-	-	-
Cc1cc(NC(=O)CSc2nnnn2C2CCCC2)no1	-	2.8	-	-	-	-
CCOC(=O)c1cnc2c(-c3ccccc3)c(C)nn2c1N	-	-	-	-	-	-
Cc1cccn2c(=O)c3cc(C#N)c(=N)n(CCN4CCOCC4)c3nc12	-	-	-	-	.	-
Cc1cccc(NC(=O)c2cnc3sccn3c2=O)n1	-	-	+	-	-	-
O=C(CN1CCc2ccccc2C1)N1CCN(S(=O)(=O)c2ccccc2)CC1	-	-	-	-	-	-

Source: PubChem BioAssay
